Results taken from PubChem BioAssay (Tox21).
Values without a mark were called inactive. Records with an inconclusive call do not appear. Entries that show only a call come without a potency. The source made the active and inactive calls. Unless noted, calls come from the whole dose curve; as a rule, active = well fitted curve in the direction sought with a large enough effect in the repeat runs; inconclusive = weak or mixed curves; inactive = no such curve, though single readings can be large; an effect the other way counts as inactive or inconclusive.

Key:
[1] = biological target: Thyrotropin receptor (Homo sapiens) (UniProt P16473); assay: qHTS assay to identify small molecule agonists of the thyroid stimulating hormone receptor (TSHR) signaling pathway (AID 1224843; calls by dose curve; note: nearly all actives have a fitted effect of over 45% in size)
Summary of the method: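 TSHR-expressing HEK293 cells (800 per well) were exposed to compounds for 30 min at room temperature. cAMP was then detected by HTRF competition with cAMP-d2 and anti-cAMP cryptate, read after 1 h at room temperature. Fifteen concentrations, triplicate.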

[2] = qHTS assay to identify small molecule agonists of H2AX (AID 1224845; active = well fitted activation curve with a large enough effect in the signal ratio in the repeat runs, not every such curve was filed as active; the % refers to the signal ratio; note: potency is the fitted concentration of half-maximal effect)
Summary of the method: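 Wild-type CHO-K1 cells plated overnight, then exposed 3 hr at 37C to compounds at 15 concentrations (0.76% DMSO). Lysed, then HTRF anti-pH2AX(S139)-cryptate/anti-H2AX-d2 detection after 24 hr at room temperature; emissions 665 and 620 nm.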

[3] = qHTS assay to identify small molecule agonists of the hypoxia (HIF-1) signaling pathway (AID 1224846; active = well fitted activation curve with a large enough effect in the signal ratio in the repeat runs, not every such curve was filed as active; the % refers to the signal ratio)
Summary of the method: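 Steps: seed ME-180 HRE-bla cells (2,000/well, 0.5% dialyzed FBS); incubate 5 hrs at 37C; pin-transfer compounds or DMSO; incubate 17 hrs; add LiveBLAzer B/G substrate CCF4-AM; measure reporter activation by FRET.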

[4] = qHTS RealTime-Glo MT Cell Viability Assay in HepG2 cells - 24 hour (AID 1224867); note: nearly all actives have a fitted effect of over 50% in size; note: potency is the fitted concentration of half-maximal effect
Summary of the method: (§1)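 Tox21 10K library screened in qHTS format on HepG2 cells carrying RealTime-Glo reagents. Compounds were added after a 5 h preincubation, and the luminescent signal from continuous culture was measured repeatedly during 40 h treatment.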

[5] = qHTS RealTime-Glo MT Cell Viability Assay in HEK293 cells - 32 hour (AID 1224868); note: nearly all actives have a fitted effect of over 50% in size; note: potency is the fitted concentration of half-maximal effect
Summary of the method: (§2)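 Luminescence generated by NanoLuc from substrate produced by living HEK293 cells served as the viability signal. Each value reflects the reading at its stated time point during continuous 40 h compound exposure at 37 C.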

[6] = A CellTox Green Cytotoxicity Assay to monitor cytotoxicity in HEK293 cells - 0 hour (AID 1224869); note: nearly all actives have a fitted effect of over 50% in size
Summary of the method: (§3)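 Cytotoxicity was tracked continuously in HEK293 cells by a DNA-binding dye excluded from viable cells. Compounds were transferred in DMSO 5 h after seeding; fluorescence was recorded at intervals up to 40 h.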

[7] = qHTS RealTime-Glo MT Cell Viability Assay in HepG2 cells - 40 hour (AID 1224870); note: nearly all actives have a fitted effect of over 50% in size; note: potency is the fitted concentration of half-maximal effect
Summary of the method: (§4)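 HepG2 cells mixed with RealTime-Glo MT reagents (NanoLuc plus cell-permeant prosubstrate) were seeded at 600 cells/well, incubated 5 h at 37 C/5% CO2, then pinned with compounds in DMSO; nonlytic luminescence tracked viability during 40 h treatment.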

[8] = A CellTox Green Cytotoxicity Assay to monitor cytotoxicity in HEK293 cells - 40 hour (AID 1224871); note: nearly all actives have a fitted effect of over 45% in size; note: potency is the fitted concentration of half-maximal effect
Summary of the method: as §3

[9] = qHTS RealTime-Glo MT Cell Viability Assay in HEK293 cells - 16 hour (AID 1224872); note: nearly all actives have a fitted effect of over 50% in size; note: potency is the fitted concentration of half-maximal effect
Summary of the method: as §2

[10] = qHTS RealTime-Glo MT Cell Viability Assay in HepG2 cells - 8 hour (AID 1224873); note: nearly all actives have a fitted effect of over 55% in size; note: potency is the fitted concentration of half-maximal effect
Summary of the method: as §4

[11] = qHTS RealTime-Glo MT Cell Viability Assay in HEK293 cells - 40 hour (AID 1224874); conditions: RealTime-Glo luminescence; max response: stronger effect = lower value; note: nearly all actives have a fitted effect of over 50% in size; note: potency is the fitted concentration of half-maximal effect
Summary of the method: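 Nonlytic bioluminescent viability monitoring. HEK293 at 600 cells/well with reagent; 5 h settle; compound transfer by pintool; plates held at 37 C and read at set time points.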

[12] = A CellTox Green Cytotoxicity Assay to monitor cytotoxicity in HEK293 cells - 24 hour (AID 1224875); note: nearly all actives have a fitted effect of over 45% in size; note: potency is the fitted concentration of half-maximal effect
Summary of the method: as §3

[13] = A CellTox Green Cytotoxicity Assay to monitor cytotoxicity in HepG2 cells - 16 hour (AID 1224876); note: nearly all actives have a fitted effect of over 45% in size; note: potency is the fitted concentration of half-maximal effect
Summary of the method: (§5)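 Real-time, homogeneous cytotoxicity readout: dead-cell DNA staining by CellTox Green in HepG2 monolayers, fluorescence measured at timed intervals up to 40 h of continuous compound exposure.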

[14] = A CellTox Green Cytotoxicity Assay to monitor cytotoxicity in HepG2 cells - 24 hour (AID 1224878); note: nearly all actives have a fitted effect of over 45% in size; note: potency is the fitted concentration of half-maximal effect
Summary of the method: as §5

[15] = A CellTox Green Cytotoxicity Assay to monitor cytotoxicity in HepG2 cells - 40 hour (AID 1224879); note: nearly all actives have a fitted effect of over 40% in size; note: potency is the fitted concentration of half-maximal effect
Summary of the method: as §5

[16] = qHTS assay to identify small molecule agonists of H2AX - cell viability counter screen (AID 1224847; calls by dose curve; note: nearly all actives have a fitted effect of over 30% in size; note: potency is the fitted concentration of half-maximal effect)
Summary of the method: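 Read-out: CellTiter-Glo luminescence, 30 min RT. Cells: wild-type CHO-K1, 1000/well, 10% FBS, plated overnight at 37C. Treatment: 15 concentrations, 3 hr, 37C, 0.76% DMSO.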

[17] = qHTS RealTime-Glo MT Cell Viability Assay in HepG2 cells - 32 hour (AID 1224877); note: nearly all actives have a fitted effect of over 55% in size; note: potency is the fitted concentration of half-maximal effect
Summary of the method: as §1

[18] = qHTS assay to identify small molecule antagonists of the estrogen related receptor (ERR) signaling pathway from Tox21 library (AID 1224848)
Summary of the method: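 Cells: ERR line, 2,000/well; 6 h preincubation 37 C/5% CO2. Cpd in DMSO via pin tool; 18 h, 37 C. ONE-Glo, 30 min RT, luminescence.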

[19] = qHTS assay to identify small molecule agonists of the estrogen related receptor (ERR) signaling pathway from Tox21 library (AID 1224849; calls by dose curve; note: nearly all actives have a fitted effect of over 15% in size); conditions: ERR reporter cell line, ONE-Glo luciferase, 18 h; at 92.4 µM (top of the series) unless noted
Summary of the method: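 Agonist signal is luciferase luminescence from an ERR reporter cell line treated 18 h at 37 C with DMSO-dissolved compounds, read 30 min after ONE-Glo addition at room temperature.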

Chain of Thyrotropin receptor (Homo sapiens) (P16473 whole entry, looked up): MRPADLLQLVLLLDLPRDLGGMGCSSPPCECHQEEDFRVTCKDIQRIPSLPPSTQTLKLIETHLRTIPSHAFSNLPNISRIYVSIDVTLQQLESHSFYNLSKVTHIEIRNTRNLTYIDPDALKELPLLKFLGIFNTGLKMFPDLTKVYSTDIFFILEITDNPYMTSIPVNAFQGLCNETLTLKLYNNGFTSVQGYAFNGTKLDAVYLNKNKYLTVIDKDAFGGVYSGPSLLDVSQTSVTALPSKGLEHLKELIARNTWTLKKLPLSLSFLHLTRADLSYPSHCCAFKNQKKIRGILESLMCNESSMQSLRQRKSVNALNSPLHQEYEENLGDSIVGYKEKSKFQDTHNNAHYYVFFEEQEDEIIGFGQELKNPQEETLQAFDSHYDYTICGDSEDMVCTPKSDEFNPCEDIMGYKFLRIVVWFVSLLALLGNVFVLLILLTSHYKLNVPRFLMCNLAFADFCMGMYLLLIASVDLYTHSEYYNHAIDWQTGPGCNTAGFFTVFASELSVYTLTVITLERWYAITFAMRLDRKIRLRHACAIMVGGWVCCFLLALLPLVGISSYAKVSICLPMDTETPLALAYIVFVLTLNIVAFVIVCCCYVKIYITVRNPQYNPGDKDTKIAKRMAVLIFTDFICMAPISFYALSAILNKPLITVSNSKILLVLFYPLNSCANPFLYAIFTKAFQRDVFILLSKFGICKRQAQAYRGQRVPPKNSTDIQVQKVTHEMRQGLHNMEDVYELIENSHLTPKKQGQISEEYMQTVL

Row | Compound | Potency [1] | Potency [2] | outcome [3] | Potency [4] | Potency [5] | Potency [6] | Potency [7] | Potency [8] | Potency [9] | Potency [10] | max response [11] [%] | Potency [12] | Potency [13] | Potency [14] | Potency [15] | Potency [16] | Potency [17] | Potency [18] | activity change, positive = activation [19] | Potency [11]
1 | Nc1ncnc2c1ncn2[C@H]1CC[C@@H](CO)O1 | inactive | inactive | inactive | inactive | inactive | inactive | inactive | inactive | inactive | inactive | 18.9 | inactive | inactive | inactive | inactive | – | – | – | – | –
2 | O=C(Nc1cccc2c(=O)cc(-c3nn[nH]n3)oc12)c1ccc(OCCCCc2ccccc2)cc1 | inactive | inactive | – | inactive | inactive | inactive | inactive | – | inactive | inactive | -0.852 | inactive | – | – | – | inactive | inactive | – | – | –
3 | C1COC1 | inactive | inactive | inactive | inactive | inactive | inactive | inactive | inactive | inactive | inactive | 6.53 | inactive | inactive | inactive | inactive | inactive | inactive | – | – | –
4 | C=C(C)C(=O)OCCCCCCCCCCCCC | inactive | inactive | inactive | inactive | inactive | inactive | inactive | inactive | inactive | inactive | 4.36 | inactive | – | inactive | inactive | inactive | – | – | – | –
5 | Clc1ccc(Nc2nnc(Cc3ccncc3)c3ccccc23)cc1 | inactive | – | inactive | inactive | 21.3 µM (active) | inactive | inactive | – | – | inactive | – | inactive | inactive | inactive | inactive | inactive | inactive | 11.9 µM (active) | -42.3% [at 42.5 µM] | 19 µM (active)
6 | COC(=O)CCS | inactive | inactive | inactive | inactive | inactive | inactive | inactive | – | inactive | inactive | – | inactive | inactive | inactive | inactive | inactive | inactive | – | – | –
7 | CC(C)=CCC1C(=O)N(c2ccccc2)N(c2ccccc2)C1=O | inactive | inactive | – | inactive | inactive | inactive | inactive | inactive | inactive | inactive | 4.23 | inactive | inactive | inactive | inactive | inactive | inactive | – | – | –
8 | Cc1ccc2c(Br)cc(Br)c(O)c2n1 | inactive | 39.1 µM (active) | – | – | – | inactive | inactive | – | inactive | inactive | – | inactive | – | inactive | inactive | – | inactive | 8.41 µM (active) | -65.3% [at 42.5 µM] | –
9 | CCOC(=O)c1ccc(OCCN2C[C@H](O)[C@@H](O)[C@H](O)[C@H]2CO)cc1 | inactive | inactive | inactive | inactive | inactive | inactive | inactive | inactive | inactive | inactive | 1.01 | inactive | inactive | inactive | inactive | inactive | – | – | – | –
10 | CC[C@]1(O)C[C@H]2CN(CCc3c([nH]c4ccccc34)[C@@](C(=O)OC)(c3cc4c(cc3OC)N(C=O)[C@H]3[C@@](O)(C(=O)OC)[C@H](OC(C)=O)[C@]5(CC)C=CCN6CC[C@]43[C@@H]65)C2)C1 | inactive | inactive | – | inactive | 0.0013 µM (active) | inactive | inactive | inactive | inactive | inactive | – | inactive | – | inactive | – | inactive | inactive | – | – | 0.0012 µM (active)
11 | OCCN1CCN(CCCN2c3ccccc3Sc3ccc(Cl)cc32)CC1 | inactive | inactive | – | 23.9 µM (active) | 23.9 µM (active) | inactive | 23.9 µM (active) | 26.8 µM (active) | 23.9 µM (active) | 23.9 µM (active) | – | – | 21.3 µM (active) | 15.1 µM (active) | 19 µM (active) | – | 23.9 µM (active) | 29.8 µM (active) | -48% [at 42.5 µM] | 23.9 µM (active)
12 | Clc1cc(Cl)nc(Cl)n1 | inactive | inactive | – | – | – | inactive | inactive | inactive | inactive | inactive | – | inactive | inactive | inactive | inactive | inactive | inactive | – | – | –
13 | COc1ccccc1N1CCN(CC(O)COc2cccc3ccccc23)CC1 (centres undefined) | inactive | inactive | – | – | 26.8 µM (active) | inactive | – | – | – | inactive | – | inactive | – | – | 30.1 µM (active) | 49.2 µM (active) | – | – | – | –
14 | O=C1NC(=O)c2cc([N+](=O)[O-])ccc21 | inactive | inactive | inactive | – | inactive | inactive | inactive | – | inactive | inactive | – | inactive | – | inactive | inactive | inactive | inactive | – | – | –
15 | CC1(C)S[C@@H]2[C@H](NC(=O)C(c3ccccc3)S(=O)(=O)O)C(=O)N2[C@H]1C(=O)O (some centres undefined) | inactive | inactive | inactive | inactive | inactive | inactive | inactive | – | inactive | inactive | 0.0341 | inactive | inactive | inactive | inactive | inactive | inactive | – | – | –
16 | CC(C)(c1ccccc1)c1ccccc1 | inactive | inactive | inactive | inactive | inactive | – | inactive | 51.1 µM (active) | – | inactive | -9.58 | 51.1 µM (active) | inactive | inactive | inactive | inactive | inactive | – | – | –
